In PubChem BioAssay AID449762 (Southern Research Specialized Biocontainment Screening …, 2010):
About 1,900 (0.58%) of roughly 330,000 compounds were called active. About 4% were inconclusive and are not listed. Cut-off read from the data, not from the text of the source: inconclusive = inhibition above about 70% without an active follow-up result; inactive = below that. Only a sample is shown. Potency and affinity values are given separately.

test: M. tuberculosis growth inhibition, HTS (AID 449762);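 note: bacterial growth assessed after seven days of incubation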; settings: M. tuberculosis H37Rv growth inhibition, 7H9 media; at 25 µM; active compounds read high

SMILES | inhibition
COc1cc(OC)c(NC(=O)CCCNC(=O)Cn2cnc3sc(C)c(C)c3c2=O)cc1Cl | -3.56% (inactive)
CCN(CC(=O)Nc1ccc(NC(C)=O)cc1)C(=O)c1ccccc1SCC(=O)N1CCCC1 | 6.02% (inactive)
O=C(NCCOc1ccccc1F)c1cccc(S(=O)(=O)N2CCN(c3ccccc3)CC2)c1 | 4.44% (inactive)
c1ccc2nc(-c3ccncc3)ccc2c1 | -14.1% (inactive)
c1ccc(-c2ccc3ccccc3n2)cc1 | -0.21% (inactive)
Cc1cc(C)c(C#N)c(SCC(=O)c2cc(C)n(CCc3ccccc3)c2C)n1 | -0.68% (inactive)
O=C(NCCCN1CCOCC1)c1ccc(Sc2ccc(F)cc2)c([N+](=O)[O-])c1 | -0.04% (inactive)
NS(=O)(=O)c1ccc(NC(=O)CSC2CCCCC2)cc1 | -6.63% (inactive)
COc1ccc(NC(=O)CNC(=O)C2CCCCC2)cc1 | 13.5% (inactive)
CCC(C)NC(=O)CN1C(=O)NC2(CCOc3ccccc32)C1=O (stereo not given) | 7.03% (inactive)
CC(C)C1(C(C)C)OC(=O)c2ccccc21 | 0.62% (inactive)
CCCn1ncc(CN2CCC(Cc3cccc(F)c3)(C(=O)OCC)CC2)c1C | -1.6% (inactive)
COc1ccc(OCC(O)Cn2c(=N)n(Cc3ccccc3)c3ccccc32)cc1 (stereo not given) | 26.5% (inactive)
N=c1n(Cc2ccccc2)c2ccccc2n1CC(O)COc1ccccc1 (stereo not given) | 14.3% (inactive)
CSCC(=O)N1CCCC(CNC(=O)c2ccc(-c3ccccc3)cc2)C1 (stereo not given) | 3.04% (inactive)
CC(=O)CCC(=O)N1CCCC(CNC(=O)c2ccc(-c3ccccc3)cc2)C1 (stereo not given) | -4.64% (inactive)
CC(C)(C)OC(=O)C[C@H]1C/C=C\C[C@H](CC(=O)NCCO)C(=O)NC[C@H](c2ccccc2)OC1=O | -2.46% (inactive)
COc1cccc(N(C(=O)CNC(=O)c2ccco2)C(C(=O)NC2CCCC2)c2ccncc2)c1 (stereo not given) | 0.28% (inactive)
O=C(O)CCCn1cc(NC(=O)COc2ccccc2)cn1 | 1.85% (inactive)
Clc1ccc(SCCn2ccnc2)cc1 | -6.09% (inactive)
O=C(Cc1ccc(Cl)cc1)NCCCn1ccnc1 | 0.59% (inactive)
CCNCCNC(=O)c1c(O)c2c([nH]c1=O)CCCC2 | -0.1% (inactive)
Cc1nn(Cc2ccc(Cl)cc2Cl)c(C)c1NC(=O)CCl | 70.1% (inactive)
Cc1ccc(CCNC(=O)C2CC(c3cccc(F)c3)=NO2)cc1 (stereo not given) | 0.56% (inactive)

SMILES | inhibition
C=CCOc1c(Cl)cc(CNc2nccs2)cc1OC | 56.1% (inactive)
C=CCOc1ccc(CNc2nccs2)cc1OC | -5.03% (inactive)
CCCOc1ccc(C(=O)N/N=C/c2c[nH]c3ccc(Br)cc23)cc1 | 1.55% (inactive)
COc1ccccc1Nc1cc(C)nc2c(C)ccc([N+](=O)[O-])c12 | -0.28% (inactive)
Cc1cc(Nc2ccccc2)c2c([N+](=O)[O-])cc(C)c(C)c2n1 | 6.4% (inactive)
COC(=O)C1=C(COc2ccc(C=O)cc2OC)NC(=O)NC1c1cc(C)ccc1C (stereo not given) | -8.91% (inactive)
Cc1cc(C)c2oc(=O)cc(CN3CCC(C)CC3)c2c1 | 5.8% (inactive)
Cc1coc2c(C)c3oc(=O)c(CCC(=O)N4CCC(C(=O)NCCCC(=O)O)(c5ccccc5)CC4)c(C)c3cc12 | 5.29% (inactive)
CC12CCC(C(=O)Nc3cccnc3)(CC1=O)C2(C)C (stereo not given) | -6.21% (inactive)
O=C(NN(c1ccccc1)c1ccccc1)c1ccc([N+](=O)[O-])o1 | 56.9% (inactive)
O=C(NCC1CCCO1)c1ccc([N+](=O)[O-])o1 (stereo not given) | -10.8% (inactive)
C=CCn1c(SCC(=O)NCC2CCCO2)nc2scc(-c3ccccc3)c2c1=O (stereo not given) | -12.7% (inactive)
CCOCCCNC(=S)NCCCNc1nc2cc3c(cc2cc1C#N)OCO3 | -2.17% (inactive)
Cc1ccc(C(=O)/C=C/Nc2ccc(S(=O)(=O)Nc3cc(C)nc(C)n3)cc2)cc1 | 4.23% (inactive)
CCOc1cc(/C=N/NC(=O)C(=O)Nc2cc(Cl)ccc2C)ccc1O | 5.58% (inactive)
Cc1c(C(=O)NCc2ccccc2)cnn1-c1ccccc1 | 0.38% (inactive)
CC(=O)c1cnn(-c2ccccc2)c1C | -0.96% (inactive)
O=C(NN=C1CCCCCC1)c1ccc(Cl)s1 | -7.6% (inactive)
O=C(Nc1ccc(N2CCN(C(=O)c3ccccc3F)CC2)cc1)c1cncc(Br)c1 | 32.6% (inactive)
COc1ccc(NC(=O)CN(C)CC(=O)N(C)C2(C#N)CCC(C)CC2)cc1 (stereo not given) | 6.58% (inactive)
O=C1Nc2ccccc2/C1=N\c1sc2c(c1C(=O)Nc1ccccc1)CCCC2 | -6.89% (inactive)
COc1ccc(-c2noc(N3CCC(C(=O)Nc4ccccc4F)CC3)n2)cc1 | -6.51% (inactive)
CSc1nc(C)c2c(n1)N(c1ccc(F)cc1)CC2 | 5.53% (inactive)
COc1ccc(N2CCc3c(C)nc(SC)nc32)cc1 | 37.6% (inactive)

SMILES | inhibition
Cc1cccc(NC(=O)Cn2nnc(-c3cccs3)n2)c1C | 4.16% (inactive)
Cc1cc2ccccc2c(=O)n1CC(=O)NCC(=O)N1CCN(c2ccccc2)CC1 | 3.46% (inactive)
CC12CCC(C(=O)N3CCCCCC3)(OC1=O)C2(C)C (stereo not given) | 0.66% (inactive)
O=C(c1ccc2nc(N3CCOCC3)sc2c1)N1CCN(C(=O)c2ccco2)CC1 | -6.14% (inactive)
O=C(c1ccc2nc(N3CCOCC3)sc2c1)N1CCCC1 | -5.7% (inactive)
Cc1ccc(S(=O)(=O)N(C)c2ccc(OCC(=O)Nc3ccc(C(=O)N(C)C)cc3)cc2)cc1C | -1.34% (inactive)
Cn1cc(C(=O)N/N=C/C2=C(N3CCOCC3)C(=C/c3ccc([N+](=O)[O-])cc3)/CC2)ccc1=O | 2.15% (inactive)
COc1cc(C(=O)NC(=S)Nc2ccc3[nH]c(=O)[nH]c3c2)cc(OC)c1OC | 5.44% (inactive)
COCCCN1C(=O)C(=O)/C(=C(/O)c2ccc(OC)cc2)C12C(=O)N(C)c1ccccc12 (stereo not given) | 0.02% (inactive)
O=C(/C=C\c1cccs1)c1c(O)ccc2ccc(=O)oc12 | 69.8% (inactive)
CCN(CC)S(=O)(=O)c1ccc2oc(SCC(=O)NCc3ccccc3)nc2c1 | -7.94% (inactive)
CCN(CC)S(=O)(=O)c1ccc2oc(SCC(=O)NC3CC3)nc2c1 | -7.6% (inactive)
COC(=O)C1=C(C)N(c2ccc(OC)cc2)C(=O)/C1=C\c1cccs1 | -1.06% (inactive)
CC(=O)c1ccc(OCC(=O)c2cc(C)n(-c3ccc4c(c3)OCO4)c2C)cc1 | -1.32% (inactive)
O=C(c1cc(Br)ccc1Cl)N1CCN(c2ncccn2)CC1 | 6.19% (inactive)
COCCN(C(=S)Nc1cccc(C)c1C)C(C)c1ccco1 (stereo not given) | 4.25% (inactive)
CCCNC(=O)C(Cc1ccccc1)NC(=O)c1ccc(C(C)(C)C)cc1 (stereo not given) | -2.64% (inactive)
CC(=O)C1=C(O)C(=O)N(c2cccc(Br)c2)C1c1ccc(Br)cc1 (stereo not given) | 1.06% (inactive)
COc1ccc(-c2noc(CSc3nc(-c4ccccc4)cc(=O)[nH]3)n2)cc1 | -1.49% (inactive)
NC1=NC2(CCCC2)n2c(nc3ccccc32)N1 | 1.5% (inactive)
CC1CCC2(CC1)N=C(N)Nc1nc3ccccc3n12 (stereo not given) | 11.2% (inactive)
O=C(O)c1cc(-c2ccccc2)nc2ccccc12 | -1.59% (inactive)
c1ccc(-c2cc3c(ccc4nonc43)nn2)cc1 | -0.15% (inactive)
COc1cc(C(=O)NCC(c2cccs2)N2CCOCC2)cc(OC)c1OC (stereo not given) | 7.52% (inactive)

SMILES | inhibition
COc1ccc2c(c1)O/C(=C\c1ccco1)C2=O | -4.09% (inactive)
CCC(=O)Oc1ccc2c(c1)O/C(=C\c1ccco1)C2=O | 6.29% (inactive)
Cc1ccccc1OCC(O)Cn1c(N2CCCCC2)nc2c1c(=O)[nH]c(=O)n2C (stereo not given) | 6.49% (inactive)
Cc1cc(C)nc(-n2ncc3c2CC(c2ccccc2C)CC3=O)n1 (stereo not given) | 3.74% (inactive)
Cc1ccc(-c2cc(-c3ccc(C)cc3O)[nH]n2)cc1 | 17.4% (inactive)
Cc1ccc(O)c(-c2cc(-c3ccccc3F)[nH]n2)c1 | 33.9% (inactive)
O=C1CN(C(=O)COC(=O)CCC(=O)c2ccc(F)cc2)c2ccccc2N1 | -6.63% (inactive)
CCOCCn1c(CN2CCN(C(=O)c3ccco3)CC2)nc2c1c(=O)n(C)c(=O)n2C | 5.24% (inactive)
COc1cc(C(=O)OC2CC3CCC2(C)C3(C)C)ccc1OC(C)=O (stereo not given) | -10.7% (inactive)
O=c1cc(-c2ccccc2)nc(Cc2c(Cl)cccc2Cl)[nH]1 | 8.31% (inactive)
COCc1cc(=O)[nH]c(Cc2c(Cl)cccc2Cl)n1 | 3.62% (inactive)
O=C(NCc1ccccn1)C(=O)Nc1cc2c3c(c1)CC(=O)N3CCC2 | 5.14% (inactive)
COc1cccc(C(=O)OCC(=O)c2ccc(Br)s2)c1 | -2.52% (inactive)
COc1ccc(C(=O)OCC(=O)c2cc(OC)ccc2OC)c(OC)c1 | -2.93% (inactive)
CSc1nc2nc(-c3ccc(F)cc3)c(CCN3CCN(C)CC3)cn2n1 | -4.6% (inactive)
OCCNc1nc(NCc2ccccc2)c2ccccc2n1 | 5.73% (inactive)
CNc1nc(NCc2ccccc2)c2ccccc2n1 | 16.5% (inactive)
CC1(/[N+]([O-])=C/c2ccc(Cl)cc2Cl)CCCCC1=O (stereo not given) | 3.79% (inactive)
O=C(Cn1c(CO)nc2ccccc21)NC1CCCCCC1 | -4.47% (inactive)
COCCN(C(=O)c1csnn1)C(C(=O)NC1CCCC1)c1ccccc1F (stereo not given) | -6.7% (inactive)
COC(=O)c1cnn(-c2nc(OC)cc(OC)n2)c1C | 5.96% (inactive)
COc1cc(OC)nc(-n2ncc(OC)c(Br)c2=O)n1 | -1.81% (inactive)
CSc1ccc(CN2C(=O)NC3(CCCCCCC3)C2=O)cc1 | 3.48% (inactive)
